# According to PubChem BioAssay AID624291 (National Center for Advancing Translational Sciences (NCATS), 2012):
# The campaign covered roughly 350,000 compounds. About 220 (0.063%) were called active. Where a call stands in place of a potency, no number is given. Roughly 4% stayed inconclusive and do not appear here. This is one part of a sample in which actives are shown more often than they occur. Calls follow the shape of the dose curve; as a rule, active = well fitted activation curve with a large enough effect; inconclusive = small, poorly fitted or top-dose-only effect; inactive = no such curve, though single readings can be large or run the other way.
# Experiment: qHTS for Activators of Integrin-Mediated Alleviation for Muscular Dystrophy; also: nearly all actives have a fitted effect of over 60% in size
# Settings: alpha7betagal myoblasts, beta-gal FDG fluorescence, 48 h; series mostly up to 38.3 µM
# From the text: Integrins are a diverse family of transmembrane cell surface receptors that mediate interactions between cells and the extracellular matrix. These heterodimeric proteins are composed of alpha and beta subunits and the a7b1 interacts with laminin in the extracellular matrix and actin of the cell cytoskeleton. Both chains contribute to ligand binding, but the alpha chain mediates the specificity of the interaction. The alpha7beta1 integrin is a major laminin receptor in skeletal, cardiac and vascular smooth muscle. Mutations in the alpha7 integrin gene are responsible for muscular dystrophy in both humans and mice. The alpha7beta1 integrin is also a major modifier of muscle disease progression in various muscle diseases including Duchenne muscular dystrophy, Fukuyama muscular dystrophy and merosin deficient congenital muscular dystrophy type 1A. […] Transcriptional regulation of the alpha7 integrin gene is poorly understood and probably involves multiple transcription factors. The goal of identifying small molecules that enhance alpha7 integrin expression is two-fold: firstly, such molecules would help us gain insight into the complex transcriptional control of alpha7 integrin. It is known that alpha7 integrin expression is tightly controlled during various stages of development, disease and in response to external stimuli. The second goal of the project is to translate the above finding into a therapeutic strategy for muscular dystrophy. […] Thus this project aims to discover small molecule probes that would not only help in gaining a better understanding of the complex regulatory mechanism of alpha7 integrin expression, but also lead to development of pharmacological agents to fight muscular dystrophy. NIH Chemical Genomics Center [NCGC] NIH Molecular Libraries Probe Centers Network [MLPCN] MLPCN Grant: NS058429 Assay Submitter (PI): Dean Burkin, University of Nevada School of Medicine
# A total of 250 alpha7betagal+/- myoblasts at passage 13 were dispensed using a mulitdrop from Thermo into black low base tissue culture treated microclear aurora plates in 6 ul media containing DMEM without phenol, 5% FBS, 1x GluMax and 1x Penicillin/Streptomycin. The plates were incubated 16-24 hr at 37C, 5% CO2, 95% humidity covered with low evaporation stainless steel lids from Kalypsys. Compounds were then dispensed using a Kalypsys pintool to deliver 23 nl/well compounds in DMSO (diluted into 6 uL resulting in a 1:260 dilution of compound). The control compound used was the cdk2 inhibitor SU9516 from Tocirs (found in the initial LOPAC screen). The plates were incubated for 48 hours at 37C, 5% CO2, 95% humidity using the same stainless steel lids. After incubation with compound, 5 ul of the media was aspirated using the Kalypsys washer/dispenser and 3 ul of the Mammalian Protein Extraction Reagent (MPER) lysis buffer (Thermo Fisher) was added. The plates were spun at 2000 rpms to remove bubbles and an initial capture was acquired on the Viewlux (Perkin Elmer) with exciation at 480 nm and emission at 540 nm for 25 seconds to omit any auto fluorescent compounds. The plates were then incubated for 10 minutes at room temperature. […] The plates were again read on the Viewlux with exciation at 480 nm and emission at 540 nm for 25 seconds.
# Potency is read from the fitted curve at half-maximal effect.
row,SMILES,Potency
1,Cc1ccc(Oc2cnn(-c3ccccc3)c(=O)c2Br)cc1,inactive
2,O=Cc1cn(Cc2ccc(F)cc2Cl)c2ccccc12,15.8 µM (active)
3,CC(=O)c1ccc(S(=O)(=O)N2CCN(c3nc4c(C)c(C)ccc4cc3C#N)CC2)cc1,inactive
4,O=c1[nH]c(=S)[nH]c(O)c1/C=C1\C=Nc2ccccc21,inactive
5,CCOC(=O)c1cccc(C2=C(CNC(=O)c3ccncc3)[C@H]3CC[C@@H](C2)N3Cc2ccccc2)c1,inactive
